# Source: PubChem BioAssay
# A number with no mark means an inactive call.
# Assay: ATP-based viability of Huh7 replicon cells – cell-based, CellTiter-Glo luminescence, basal, 48 h, cytotoxicity control for HCV replication inhibitor project, primary screen (AID 1143);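 also: Huh7 hepatoma cells carrying a hepatitis C replication reporter with no stimulus; test concentration not given here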
# Conditions: higher = more signal, called active from +8 up or from −8 down
row,Compound,z-score
1,CCOC(=O)C1=CC[C@@H](c2ccccc2)N(S(=O)(=O)c2ccc(C)cc2)[C@H]1C,-4.32
2,O=C(N1CCCCC1)[C@@]1(CCS(=O)(=O)c2ccccc2)N=C(c2ccc(OCCCO)cc2)O[C@H]1c1ccccc1,-5.06
3,CC(C)(C)OC(=O)CC[C@]1(C(=O)N2CCCCC2)N=C(c2ccc(OCCCO)cc2)O[C@H]1c1ccccc1,-3.16
4,N#Cc1ccc(NN2C(C(O)CCc3ccccc3)C=CC3C(=O)N(c4ccccc4)C(=O)C32)cc1 (configuration not stated),-0.843
5,Cc1ccc(S[C@]2(C(=O)NC3CC3)CC(=O)N(Cc3cc(C(F)(F)F)cc(C(F)(F)F)c3)[C@@H]2c2ccc(CO)cc2)cc1,-2.38
6,C#CCCCON=C1C[C@@H](O)[C@@H](O)[C@@H]2[C@@H]3C(=O)N(Cc4ccc5c(c4)OCO5)C(=O)[C@@H]3CC[C@@H]12,-0.209
7,Cc1ccc(S(=O)(=O)N2[C@@H](c3ccccc3)C(C(=O)O)=CC[C@H]2c2ccccc2)cc1,-0.498
